# Test results from PubChem BioAssay AID588398 (Broad Institute, 2011).
# In all, about 1,200 compounds went through this assay and about 110 (9.2%) were called active. About 8% were inconclusive and are not listed. The list is a sample of the results. Entries with a potency or affinity are not part of this list. A number with no mark means an inactive call.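 Rule for the calls: active = pathway reporter half-maximal dose under half the control reporter's, or control reporter unaffected while pathway reporter is inhibited; inconclusive = either signal flat at 30 to 70% inhibition or poorly fitted; inactive = the rest.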
# Experiment: TES1-eGFP NF-kB reporter inhibition versus Tet-On dsRED, dose response, selectivity assay for LMP1 NF-kB inhibitor project, imaging, HEK293T, dual-color eGFP/dsRED, cherry-picks (AID 588398);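 note: 0% = median of neutral control wells and -100% = median of MG132 positive control wells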
# Settings: 48 h; HEK293T Tet-On dsRED counter-screen channel, at 19.5 µM (top of the series); activity change, negative = inhibition: at the top concentration
row,Compound,"activity change, negative = inhibition"
1,Cc1[nH]n(-c2ccc(Br)cc2)c(=O)c1/C=N/NC(=O)c1ccccc1,-87.3%
2,Cc1cc(C(=O)CSc2nnc(-c3cccs3)o2)c(C)n1-c1ccccc1,-4.58%
3,CC1=C(C(=O)OCc2ccc3c(c2)OCO3)C(c2ccc(Cl)cc2)NC(=O)N1 (stereo not drawn),-87.8%
4,CC(=O)Oc1ccc(C(=O)Nc2cccnc2)cc1,-6.76%
5,O=C(O)c1cccc(Nc2ccnc(Nc3cccc(C(=O)O)c3)n2)c1,-17.6%
6,O=C(CN1C(=O)c2ccccc2S1(=O)=O)Nc1ncc(Cl)cc1Cl,-4.81%
7,Oc1[nH]c2ccccc2c1N=Nc1c(F)c(F)c(Cl)c(F)c1F,-13%
8,CN(C)c1ccc(-c2nc3ccccc3n2C)cc1,12.4%
9,COc1ccc(C(=O)N=c2nc3ccccn3s2)cc1,-14.4%
10,COc1ccc(C(Nc2ccccn2)c2oc(CO)cc(=O)c2O)cc1 (stereo not drawn),-3.88%
11,C[C@@H]1CN([C@@H](C)CO)C(=O)c2cc(NC(=O)Nc3ccccc3)ccc2O[C@H]1CN(C)C(=O)Nc1cccc2ccccc12,27.7%
12,CCC(=O)NC(c1ccc(C)cc1)c1ccc2cccnc2c1O (stereo not drawn),-80.4%
13,CCCC(=O)NC(c1ccc(C(C)C)cc1)c1ccc2cccnc2c1O (stereo not drawn),-83.8%
14,CCCCC(=O)NC(c1ccc(OC)c(OC)c1)c1ccc2cccnc2c1O (stereo not drawn),-81.1%
15,CCCC(=O)NC(c1ccc(C)cc1)c1ccc2cccnc2c1O (stereo not drawn),-68.9%
16,COc1cccc(C2=CC(=O)C[C@H](c3ccc4c(c3)OCO4)C2)c1,-1.55%
17,C[C@@H]1CN([C@@H](C)CO)S(=O)(=O)c2ccc(/C=C/c3ccccc3)cc2O[C@@H]1CN(C)Cc1ccc(C(=O)O)cc1,89.4%
18,CCCCCN=Cc1c(C)[nH]n(-c2nc3ccccc3s2)c1=O,-4.71%
19,O=C(OCc1nc2ccccc2s1)[C@@H]1CCCN1S(=O)(=O)c1ccccc1F,17.3%
20,CCOc1ccc(N(C(C)C(=O)N2CCCCCC2)S(C)(=O)=O)cc1 (stereo not drawn),-3.25%
21,CCSc1nnc(NC(=O)CSc2nnc(-c3c[nH]c4ccccc34)n2CC)s1,40.4%

row,Compound,"activity change, negative = inhibition"
1,O=C(/C=C1\NC2(CCCC2)Cc2ccccc21)C(=O)N/N=C/c1ccccc1O,-21.8%
2,CCSc1nc2ccc(OC)cc2cc1C#N,5.68%
3,O=C(C1CCCCC1)N1CCN(c2ncccn2)CC1,-7.76%
4,COC(=O)c1[nH]c2ccc(C)cc2c1NC(=O)NC1CCCCC1,13.7%
5,O=C1c2ccccc2C(=O)c2cc(N3CCCCC3)ccc21,5.87%
6,N/C(=N\OC(=O)c1ccccc1)c1ccccn1,6.51%
7,O=C(Nc1ccc(Cl)cc1)Nc1nnc(CSCc2ccc(Cl)cc2)s1,-9.55%
8,Nc1ccn(C2CCCO2)c(=O)n1 (stereo not drawn),0.032%
9,COc1ccc(C(=O)Nc2nnc(SCC(=O)NC3CC3)s2)cc1,5.05%
10,CCOc1ccc(C(=O)Nc2nnc(SCC(=O)NCC3CCCO3)s2)cc1 (stereo not drawn),27.3%
11,CSc1nc(C)cc(C)c1C#N,8.86%
12,COC(=O)[C@@]1(C)[C@H]2C(=O)N(Cc3ccccc3)C(=O)[C@H]2[C@H]2CN=C(SCc3ccc(Cl)cc3)N21,-98.7%
13,Cc1cccc(NC(=O)c2cnc3ccccn3c2=O)c1,-11.4%
14,COCCNC(=O)C1CCC(CNS(=O)(=O)c2ccccc2)CC1 (stereo not drawn),-3%
15,NC(=S)NN=Cc1nccc2c(C(F)(F)C(F)(F)C(F)(F)F)cccc12,-99.4%
16,NC(=S)NN=Cc1nccc2c(C(F)(F)F)cccc12,-100%
17,O=C(Nc1ccccc1)c1cn2ccccc2n1,-9.66%
18,COC(=O)CSc1ncnc2c1sc1nc3c(cc12)COC(C)(C)C3,-2.11%
19,C[C@H](NC(=O)N1CCn2c1nc1ccccc12)C(=O)NCC1CCCO1 (stereo partly drawn),8.93%
20,CCN(C(=O)c1cc(OC)c(OC)c(OC)c1)C1CCCCC1,7.62%
21,CCOC(=O)c1c(CSc2nc(C)cc(C)c2C#N)n(C)c2cc(Br)c(OC(C)=O)cc12,3.15%

row,Compound,"activity change, negative = inhibition"
1,CC(=NNC(=S)N1CCCCC1)c1cccc(C)n1,-27.2%
2,CCCc1c(C(=O)N/N=C(\C)c2ccccn2)nnn1-c1nonc1N,22.8%
3,CC(=NNC(=S)N1CCCCCC1)c1cccc2cccnc12,-12%
4,COC(=O)c1ccc(COc2ccccc2/C=C/C(=O)c2ccc(OCC(=O)O)cc2)cc1,-8.56%
5,COC(=O)c1ccccc1NC(=O)CC(=O)Nc1ccccc1C(=O)OC,1.92%
6,COc1cccc(C(=O)N2CCN(c3nc4cc(C)cc(C)c4cc3C#N)CC2)c1,-18%
7,Cc1cc(=O)[nH]c(NN=Cc2cc(Br)ccc2O)n1,-97.9%
8,COc1ccc(N2C(=O)C(=O)/C(=C(/O)c3ccc(C)cc3)C2c2cccnc2)cc1 (stereo not drawn),22.8%
9,CCCC(=O)C1=C(O)C(C(=O)OC)C(C)(C)CC1=Nc1ccncc1 (stereo not drawn),19.7%
10,Cc1csc(N=Nc2ccc(N(C)C)cc2)[n+]1[O-],-34.3%
11,Cc1ccc2c(c1)N(CC(=O)N1CCCC1)C(=O)c1cccnc1O2,38.8%
12,COc1ccccc1N1CCN(C(=O)CCC(=O)N2CCN(c3ccc(F)cc3)CC2)CC1,3.73%
13,O=C(CSc1nnc(NC(=O)c2ccc3c(c2)OCO3)s1)NCc1ccco1,9.96%
14,C/C(=N/NC(=O)c1cc(C2CC2)[nH]n1)c1cccs1,20.3%
15,Cn1c(/C=C/c2ccccc2)nc2ccccc21,1.47%
16,COc1cccc(/C=N/NC(=O)c2[nH]nc3c2CCc2ccccc2-3)c1O,-95.5%
17,Cc1ccc2[nH]c(C(=O)N/N=C/c3ccccc3O)c(C)c2c1,4.04%
18,Cn1c(=O)c2c(ncn2CC(=O)Nc2cc(S(=O)(=O)N3CCCCC3)ccc2O)n(C)c1=O,-5.88%
19,COc1ccc(CCNC(=O)CSc2ccsc2[N+](=O)[O-])cc1OC,-6.35%
20,COC(=O)C(NS(=O)(=O)c1ccc(N2CCCC2=O)cc1)c1ccccc1 (stereo not drawn),-12.8%
21,CC(C)(C)c1nc2c(s1)CCc1onc(-c3ccc(Br)cc3)c1-2,14.6%

row,Compound,"activity change, negative = inhibition"
1,CN(C)c1ccc(C=Cc2ccnc3c(O)cccc23)cc1,11.2%
2,COc1ccc(S(=O)(=O)N2CCN(CC(=O)Nc3ccc(C)c(F)c3)CC2)cc1,-19.7%
3,Cc1cnc(NC(=O)c2ccccn2)s1,9%
4,CC(=NNC(=S)Nc1ccccc1Cl)c1ccccn1,-97.9%
5,CC(=NNC(=S)Nc1ccccc1)c1ccccn1,-98.8%
6,C/C(=N/NC(=O)c1ccc(C(C)(C)C)cc1)c1ccccn1,-87.1%
7,CCOc1cc(C(=O)OC(C)C(=O)Nc2ncc(Cl)cc2Cl)ccc1OCC(=O)N1CCOCC1 (stereo not drawn),12.4%
8,CCCCCC(=O)N1C[C@@H](O)[C@H](n2cc(C3CC3)nn2)C[C@@H]1c1ccc(C)cc1,7.65%
9,O=C(Nc1cnc2ccccn2c1=O)c1ccc(Cl)cc1Cl,-8.94%
10,O=C(O)/C=C/c1ccc2ccccc2n1,-37.2%
11,Cc1cc(C)nc(N/C(=N\S(=O)(=O)Cc2ccccc2)Nc2ccccc2Br)n1,-58.7%
12,O=C1OCC2=C1C(c1ccc3c(c1)OCO3)c1cc3c(cc1O2)OCO3 (stereo not drawn),109%
13,Cc1nc(Nc2nc3ccccc3o2)nc2c1CCC2,-4.15%
14,Cc1cccc(C)c1Nc1nc2ccccc2o1,18.3%
15,O=[N+]([O-])c1ccc2ncnc(N3CCN(Cc4ccc5c(c4)OCO5)CC3)c2c1,-93.3%
16,CC(=C/c1ccccc1)/C=N/n1c(-c2ccncc2)n[nH]c1=S,-87.9%
17,CCOC(=O)c1ccc(NC(=O)CSc2nc(N3CCOCC3)nc(N3CCOCC3)n2)cc1,-0.658%
18,Cc1ccc(S(=O)(=O)N2c3ccccc3-c3c(ssc3=S)C2(C)C)cc1,0.776%
19,Cc1cccc(-n2ncc3c(N4CCOCC4)ncnc32)c1,8.93%
20,O=C(Cc1cccc2ccccc12)Nc1ccc(-c2cc3ccccc3oc2=O)cc1,5.22%
